These results are taken from the supplement of paper PMC10037445.

“And” between values parts separate entries of the source, which are not always exact repeats. Equal values may be shown once. In all, about 2,900 compounds were measured (“NF-kB SEAP reporter activity, fold change vs agonist alone”: median about 0.99, highest 2% from about 2.6 on). The list comes from a sample in which the highest values are over-represented; it also holds similar structures and randomly drawn compounds.

Experiment [1] has as its system RAW-Dual. Description: NF-kB SEAP reporter activity, fold change vs agonist alone; cytotoxicity flag (confluency mask): not cytotoxic; higher = enhanced NF-kB activity. Summed up:
(§1)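 RAW-Dual macrophages were seeded in DMEM at 50,000 cells/well in 384-well plates, given 50 nL of library stock by pin tool, and given a PRR agonist 1 h later. Plates were held at 37 °C, 5% CO2 for 20 hours, after which supernatant was read for IRF by QuantiLuc luminescence and for NF-κB by QuantiBlue absorbance at 620 nm. Reporter activity is expressed as fold change over wells that received agonist alone. A well was called cytotoxic when IncuCyte confluency fell below 70% of agonist controls in both mask sets.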

In experiment [2] the test system is RAW-Dual. Description: NF-kB SEAP reporter activity, fold change vs agonist alone; higher = enhanced NF-kB activity. The note with it: library stock concentration (final ~1000-fold dilution): 10 mM. The procedure, abridged:
as §1

Experiment [3] concerns RAW-Dual. In words: NF-kB SEAP reporter activity, fold change vs agonist alone; cytotoxicity flag (confluency mask): cytotoxic (confluency <70% of control); higher = enhanced NF-kB activity. Summed up: as §1
Setting [4] is: agonist: ODN 1826 (TLR9) 0.5 ug/mL.
Where [5] appears, read: agonist: Pam2CSK4 (TLR2/6) 0.1 ug/mL.
The mark [6] stands for this setting: agonist: Pam3CSK4 (TLR2/1) 0.1 ug/mL.
Where [7] appears, read: cytotoxicity flag (confluency mask): not cytotoxic, agonist: Imiquimod (TLR7) […].
[8] abbreviates: cytotoxicity flag (confluency mask): not cytotoxic, agonist: MPLA (TLR4) […].
[9] abbreviates: cytotoxicity flag (confluency mask): cytotoxic (confluency <70% of control), agonist: MPLA (TLR4) […].
Setting [10] is: cytotoxicity flag (confluency mask): cytotoxic (confluency <70% of control), agonist: Imiquimod (TLR7) […].

`CC(C)=CCCC(C)(OC1OC(CO)C(O)C(O)C1O)C1CCC2(C)C1C(O)CC1C3(C)CCC(O)C(C)(C)C3C(OC3OC(CO)C(O)C(O)C3OC3OCC(O)C(O)C3O)CC12C` (stereo not drawn) (library stock concentration (final ~1000-fold dilution): 10 mM): the “NF-kB SEAP reporter activity” value in the experiment with RAW-Dual [1] (agonist: LPS (TLR4) 0.1 ug/mL) worked out at 0.93; in the experiment on RAW-Dual [1] (setting [4]), 1.02; in the experiment with RAW-Dual [1] (setting [5]) it was 0.792; in the experiment on RAW-Dual [1] (setting [6]), 0.975.

With `CC(C)=CCCC(C)(OC1OC(CO)C(O)C(O)C1O)C1CCC2(C)C1C(O)CC1C3(C)CCC(O)C(C)(C)C3C(OC3OC(CO)C(O)C(O)C3OC3OCC(O)C(O)C3O)CC12C` (stereo not drawn), the “NF-kB SEAP reporter activity” value came to 0.818 in the experiment on RAW-Dual [2] (setting [7]) and 0.958 in the experiment on RAW-Dual [2] (setting [8]).

On to `CS(=O)(=O)O.Fc1ccc(C2CCNCC2COc2ccc3c(c2)OCO3)cc1` (stereo not drawn), for which the “NF-kB SEAP reporter activity” value with RAW-Dual [2] (setting [9]) was 1.43.

On to `CS(=O)(=O)O.Fc1ccc(C2CCNCC2COc2ccc3c(c2)OCO3)cc1` (stereo not drawn) (library stock concentration (final ~1000-fold dilution): 10 mM), for which the “NF-kB SEAP reporter activity” value amounted to 1.08 with RAW-Dual [3] (agonist: LPS (TLR4) 0.1 ug/mL), 0.542 in the experiment on RAW-Dual [3] (setting [4]), 0.486 in the experiment on RAW-Dual [3] (setting [5]) and 0.425 in the experiment on RAW-Dual [3] (setting [6]).

As for `Fc1ccc(Nc2nc(Nc3ccc(-c4nc5ccccc5[nH]4)cc3)nc(N3CCOCC3)n2)cc1`, the “NF-kB SEAP reporter activity” value came to 0.399 in the experiment with RAW-Dual [2] (setting [10]) and 1.42 with RAW-Dual [2] (setting [9]).

Take `Fc1ccc(Nc2nc(Nc3ccc(-c4nc5ccccc5[nH]4)cc3)nc(N3CCOCC3)n2)cc1` (library stock concentration (final ~1000-fold dilution): 10 mM): the “NF-kB SEAP reporter activity” value in the experiment on RAW-Dual [3] (agonist: LPS (TLR4) 0.1 ug/mL) stood at 0.621; in the experiment on RAW-Dual [3] (setting [4]), 0.452; in the experiment on RAW-Dual [3] (setting [5]) it was 0.212; in the experiment with RAW-Dual [3] (setting [6]) it was 0.25.

Regarding `CCC(CC)(NC(=O)C(C)C)C(=O)NC(CCCNC(=N)N)C(=O)NC1(C(=O)NC(c2ccc(F)cc2)c2ccc(F)cc2)CCCC1` (stereo not drawn) (library stock concentration (final ~1000-fold dilution): 10 mM), the “NF-kB SEAP reporter activity” value with RAW-Dual [1] (agonist: LPS (TLR4) 0.1 ug/mL) amounted to 0.847; in the experiment on RAW-Dual [1] (setting [4]), 0.788; with RAW-Dual [1] (setting [5]) it was 0.957; with RAW-Dual [1] (setting [6]), 0.971.

With `CCC(CC)(NC(=O)C(C)C)C(=O)NC(CCCNC(=N)N)C(=O)NC1(C(=O)NC(c2ccc(F)cc2)c2ccc(F)cc2)CCCC1` (stereo not drawn), the “NF-kB SEAP reporter activity” value in the experiment with RAW-Dual [2] (setting [7]) was 1.08; with RAW-Dual [2] (setting [8]) it was 0.867.

With `CC/C(C)=C/CC[C@](C)(O)C1CC[C@]2(C)C3C[C@@H](O[C@@H]4O[C@H](CO)[C@@H](O)[C@H](O)[C@H]4O[C@@H]4O[C@@H](C)[C@H](O)[C@@H](O)[C@H]4O)C4C(C)(C)C(O)CC[C@]4(C)C3C[C@H](O)C12` (stereo partly drawn) (library stock concentration (final ~1000-fold dilution): 10 mM), the “NF-kB SEAP reporter activity” value in the experiment on RAW-Dual [1] (agonist: LPS (TLR4) 0.1 ug/mL) was 1.2; with RAW-Dual [1] (setting [4]), 0.992; in the experiment on RAW-Dual [1] (setting [5]), 0.952; in the experiment with RAW-Dual [1] (setting [6]), 1.14.

On to `CC/C(C)=C/CC[C@](C)(O)C1CC[C@]2(C)C3C[C@@H](O[C@@H]4O[C@H](CO)[C@@H](O)[C@H](O)[C@H]4O[C@@H]4O[C@@H](C)[C@H](O)[C@@H](O)[C@H]4O)C4C(C)(C)C(O)CC[C@]4(C)C3C[C@H](O)C12` (stereo partly drawn), for which the “NF-kB SEAP reporter activity” value with RAW-Dual [2] (setting [7]) was determined as 0.952; with RAW-Dual [2] (setting [8]), 0.934.

In the case of `Cc1ccccc1C(=O)N1CCc2cc(-c3nc(NC(=O)Cc4ccc5c(c4)OCO5)sc3C)ccc21` (library stock concentration (final ~1000-fold dilution): 10 mM), the “NF-kB SEAP reporter activity” value in the experiment with RAW-Dual [1] (agonist: LPS (TLR4) 0.1 ug/mL) is 1.34 and 1.45; with RAW-Dual [1] (setting [4]) it was 0.971 and 0.758; in the experiment on RAW-Dual [1] (setting [5]), 0.716 and 0.692; in the experiment on RAW-Dual [1] (setting [6]) it was 0.695 and 0.61.

For the molecule `CN1C(=O)C(C)(C)Oc2c(-c3cn(C)c(=O)c4[nH]ccc34)cc(S(C)(=O)=O)cc21`, the “NF-kB SEAP reporter activity” value in the experiment with RAW-Dual [2] (setting [10]) is 1.56; in the experiment with RAW-Dual [2] (setting [9]) it was 2.34.

As to `CCS(=O)(=O)Nc1ccc(Oc2ccc(F)cc2F)c(-c2cn(C)c(=O)c3[nH]ccc23)c1`, the “NF-kB SEAP reporter activity” value is 1.54 with RAW-Dual [2] (setting [10]) and 2.13 in the experiment on RAW-Dual [2] (setting [9]).

As for `CCNC(=O)c1cc2c(-c3cc(C(C)(C)O)ccc3Oc3c(C)cc(F)cc3C)cn(C)c(=O)c2[nH]1` (library stock concentration (final ~1000-fold dilution): 10 mM), the “NF-kB SEAP reporter activity” value worked out at 0.903 in the experiment with RAW-Dual [3] (agonist: LPS (TLR4) 0.1 ug/mL), 1.34 in the experiment with RAW-Dual [3] (setting [4]), 0.318 in the experiment with RAW-Dual [3] (setting [5]) and 0.842 in the experiment with RAW-Dual [3] (setting [6]).

Consider `CCS(=O)(=O)Nc1ccc(Oc2ccc(F)cc2F)c(-c2cn(C)c(=O)c3[nH]ccc23)c1` (library stock concentration (final ~1000-fold dilution): 10 mM), for which the “NF-kB SEAP reporter activity” value was found to be 3.19 in the experiment with RAW-Dual [3] (agonist: LPS (TLR4) 0.1 ug/mL), 2.18 in the experiment with RAW-Dual [3] (setting [4]), 0.424 in the experiment with RAW-Dual [3] (setting [5]) and 1.13 in the experiment with RAW-Dual [3] (setting [6]).

For `CN1C(=O)C(C)(C)Oc2c(-c3cn(C)c(=O)c4[nH]ccc34)cc(S(C)(=O)=O)cc21` (library stock concentration (final ~1000-fold dilution): 10 mM), the “NF-kB SEAP reporter activity” value in the experiment with RAW-Dual [3] (agonist: LPS (TLR4) 0.1 ug/mL) worked out at 2.16; with RAW-Dual [3] (setting [4]) it was 1.73; in the experiment on RAW-Dual [3] (setting [5]), 0.658; with RAW-Dual [3] (setting [6]), 1.99.

`CCNC(=O)c1cc2c(-c3cc(C(C)(C)O)ccc3Oc3c(C)cc(F)cc3C)cn(C)c(=O)c2[nH]1`: the “NF-kB SEAP reporter activity” value in the experiment on RAW-Dual [2] (setting [10]) is 1.4; with RAW-Dual [2] (setting [9]), 1.84.

Turning to `CC1OC(OC2C(CO)OC(OCC3OC(OC(=O)[C@]45CC[C@@H](C)[C@H](C)[C@H]4C4=CCC6[C@@]7(C)C[C@@H](O)[C@@H](O)[C@@](C)(CO)C7CC[C@@]6(C)[C@]4(C)CC5)C(O)C(O)C3O)C(O)C2O)C(O)C(O)C1O` (stereo partly drawn) (library stock concentration (final ~1000-fold dilution): 10 mM), the “NF-kB SEAP reporter activity” value in the experiment on RAW-Dual [1] (agonist: LPS (TLR4) 0.1 ug/mL) is 1.08; with RAW-Dual [1] (setting [4]), 0.915; in the experiment on RAW-Dual [1] (setting [5]) it was 1.06; with RAW-Dual [1] (setting [6]), 1.1.

Regarding `CC1OC(OC2C(CO)OC(OCC3OC(OC(=O)[C@]45CC[C@@H](C)[C@H](C)[C@H]4C4=CCC6[C@@]7(C)C[C@@H](O)[C@@H](O)[C@@](C)(CO)C7CC[C@@]6(C)[C@]4(C)CC5)C(O)C(O)C3O)C(O)C2O)C(O)C(O)C1O` (stereo partly drawn), the “NF-kB SEAP reporter activity” value in the experiment on RAW-Dual [2] (setting [7]) came out at 0.975; in the experiment with RAW-Dual [2] (setting [8]), 1.12.

Consider `Cc1c(CN2CCC(Nc3ncnc4sc(CC(F)(F)F)cc34)CC2)ccc2[nH]c(C#N)cc12` (library stock concentration (final ~1000-fold dilution): 10 mM), for which the “NF-kB SEAP reporter activity” value with RAW-Dual [1] (agonist: LPS (TLR4) 0.1 ug/mL) stood at 1.32; in the experiment with RAW-Dual [1] (setting [4]), 0.176; in the experiment with RAW-Dual [1] (setting [5]), 0.631; in the experiment on RAW-Dual [1] (setting [6]), 0.575.

Take `Cc1c(CN2CCC(Nc3ncnc4sc(CC(F)(F)F)cc34)CC2)ccc2[nH]c(C#N)cc12`: the figures for the “NF-kB SEAP reporter activity” value with RAW-Dual [2] (setting [7]) and in the experiment on RAW-Dual [2] (setting [8]) were 0.878 and 0.915, respectively.

As for `O=C(NC1=CC(=O)[C@H]2O[C@H]2[C@H]1O)c1ccccc1O`, the figures for the “NF-kB SEAP reporter activity” value in the experiment with RAW-Dual [2] (setting [7]) and in the experiment with RAW-Dual [2] (setting [8]) were 1 and 1.08, respectively.

Turning to `O=C(NC1=CC(=O)[C@H]2O[C@H]2[C@H]1O)c1ccccc1O` (library stock concentration (final ~1000-fold dilution): 10 mM), the “NF-kB SEAP reporter activity” value in the experiment with RAW-Dual [1] (agonist: LPS (TLR4) 0.1 ug/mL) was 0.727; in the experiment with RAW-Dual [1] (setting [4]), 0.951; in the experiment on RAW-Dual [1] (setting [5]), 0.806; in the experiment with RAW-Dual [1] (setting [6]) it was 0.551.

In the case of `COc1ccc(CNC(=O)CCl)cc1OC`, the “NF-kB SEAP reporter activity” value in the experiment on RAW-Dual [2] (setting [7]) turned out to be 1.02; in the experiment with RAW-Dual [2] (setting [8]), 0.962.

As to `COc1cc(OC)c(C=CS(=O)(=O)Cc2ccc(OC)c(NCC(=O)O)c2)c(OC)c1`, the “NF-kB SEAP reporter activity” value in the experiment on RAW-Dual [2] (setting [7]) turned out to be 2.64; with RAW-Dual [2] (setting [8]), 2.27.
